A number with no mark means an inactive call. No rule for the calls is given here.
Target: PDL1, Q9NZQ7
Sequence (Q9NZQ7 whole entry): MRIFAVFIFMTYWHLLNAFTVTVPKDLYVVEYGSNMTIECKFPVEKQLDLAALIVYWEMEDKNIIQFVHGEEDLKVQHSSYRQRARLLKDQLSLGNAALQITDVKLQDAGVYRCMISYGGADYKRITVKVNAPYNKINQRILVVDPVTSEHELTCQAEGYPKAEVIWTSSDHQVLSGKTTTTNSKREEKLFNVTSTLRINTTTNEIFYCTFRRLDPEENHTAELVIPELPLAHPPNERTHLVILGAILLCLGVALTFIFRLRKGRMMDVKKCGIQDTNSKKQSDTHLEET

Row | Binder | binding in a display sort
1 | d8r1_design_ppi_891_dldesign_0_cycle0_af2pred (protein) SAVREEAERKAEEVAELAKKDPEKGLEAMKAYLEELVAAGHREAALYAAARAASLMFSDPSTLETAIAVSRYAAELAA | not found
2 | d8r1_design_ppi_227_dldesign_0_cycle1_af2pred (protein) GAKAKAKAVLDKAKEKLAEAMKAALDADESKKPEVYKLIAEAAAALAKGIAAYKAAKNEAQLKEAIAWFEKAIAAAEKAIKLAK | not found
3 | d8r1_design_ppi_477_dldesign_0_cycle1_af2pred (protein) SAEDVKRAAAGLKAAAKAYAALAAENKEVKEAAKELEKAAKLLLEDPEKGREKAAEESLKLNQLVIKAAD | not found
4 | d8r1_design_ppi_1238_dldesign_0_cycle0_af2pred (protein) MEETKKLIEEARKLAEEARRALKEDKERALELLREAANKASKALALADEESEELAEEAKKVLAEISKVAKELAK | not found
5 | d8r1_design_ppi_516_dldesign_0_cycle1_af2pred (protein) AEEELRRQIEEQGERLEEAAEELRRLAEEARERDPAAGRALEAAAESLRGLVEIAKELDPGSAQGVIQVAERVAERARRLAEEYLAA | not found
6 | d8r1_design_ppi_1045_dldesign_0_cycle0_af2pred (protein) SADTKEGADLFTKAAEQLLKVGEELLKKGKETGDEKLIKEALKYFEAAAAYAEAAATLAAKADAAAAAKAKELKEKAKKAAEEAKKAL | not found
7 | d8r1_design_ppi_1162_dldesign_0_cycle1_af2pred (protein) MSLAEEAALEGQKNSPMLGAVLYGHAKRSDAAVAELLLEAAKGDAATARAQARAAAALLPPEEGARLVTDVTAALEADEKDK | not found
8 | d8r1_design_ppi_584_dldesign_0_cycle0_af2pred (protein) AAARAAEAAALKAKAKEIAAEAFSYAALSSRDEEAKKEADKKIEELKKLAKEAKAKGLEEAAKFAEDFAEGAETLKKVVEEA | not found
9 | d8r1_design_ppi_271_dldesign_0_cycle0_af2pred (protein) AAAELAATIAAAAAAAAADGPRGLALLAGAILRAFPSLSAETLAEIIRLAAADPAAAAEAIAALAAAHPEAAPALAAALRAALAELA | not found
10 | d8r1_design_ppi_895_dldesign_0_cycle1_af2pred (protein) MTPEAKSAFAAAQSLADAIKLGAKEGLLTPETRAALVEKLRAAAAEAAALDPAIAPQAAALAADAEAAAA | binds (active)
11 | d8r1_design_ppi_295_dldesign_0_cycle0_af2pred (protein) SLKEKAEKHLELAQKYAEKAGKLRGVKIEVKGANLEELKALRKEFGAWADEAAKAGDKETAIEATRAAAHLGEAIDLLEEL | not found
12 | d8r1_design_ppi_645_dldesign_0_cycle1_af2pred (protein) KIEKAKELLKKAKELLKEAKANPETAIEKAKAALADLSEAASLAAEAAKDPETKEEAEKLLAEAKKLGLEATQLLMKQSSLEEK | not found
13 | d8r1_design_ppi_41_dldesign_0_cycle0_af2pred (protein) RGEEVLERVKESASRAMSLAAKDPSLSEKVLEALALASEAGRAIKTEGVEKGEELAKKAEELTKEIEEEAK | not found
14 | d8r1_design_ppi_1118_dldesign_0_cycle0_af2pred (protein) SEGSEALARFAKSMAEVAKIKAEEAAKVDAEVAAIFKEAAKLYEEAAKAAKEDVEKGKKLLTEANKKMAEGLAAMKKKKA | not found
15 | d8r1_design_ppi_587_dldesign_0_cycle1_af2pred (protein) MLTPEALNAIAKLGSEAGSLAAKATPEQKAEGRKLGELVAEKMLASSPEEALEIAKKLLEEGKKDLTYAVATATAASRVLRAYLQQLS | not found
16 | d8r1_design_ppi_560_dldesign_0_cycle0_af2pred (protein) SAEEEEEKLREEAEKAVAEAKATAAAFKAQAATATPEKAAALNAAVAALAGLIKIAEDPEARRGASRAAKSVIAHAKRVLAA | not found
17 | d8r1_design_ppi_701_dldesign_0_cycle1_af2pred (protein) EERRRRGEELLLEALALIGAAARDPAAAPAAVAALRAAAALVPELAPELERAAALVEAGLAAAKEAAAIVGSLALKMAS | not found
18 | d8r1_design_ppi_1335_dldesign_0_cycle0_af2pred (protein) EAAAAATIEAAAKAAAEFTGLPVEEVLALAALAAADPAAARALRERLGEEDPLRAAAADVMLTVVAQAKRELA | not found
19 | d8r1_design_ppi_823_dldesign_0_cycle1_af2pred (protein) SSSEEEIDAKLEAAVAAVKEATALAKAAVAEGPAALPALEAFAAEKTAEFAKLGGVGAAAGAALQAVVDAARAQLA | not found
